Data on twelve compounds can be found in PubChem BioAssay (EPA / NIEHS).

Common to all, as to settings: mRNA level, 48 h; actives raise or lower the signal
Read-out in experiment [1]: Nuclear factor NF-kappa-B p105 subunit (Homo sapiens) (UniProt P19838)
Nature of the experiment: LTEA_HepaRG_NFKB1: Life Technologies and Expression Analysis (LTEA) Assay for Nuclear Factor Kappa B Subunit 1 (NFKB1) using HepaRG (AID 2283521).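 Further: TaqMan qRT-PCR transcript normalised to ACTB GAPDH and POLR2A housekeeping genes.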 In short, it runs like this:
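Differentiated human HepaRG cells in serum-free induction medium with 0.5% DMSO were exposed for 48 h to eight half-log concentrations, top 100 uM, in duplicate. NFKB1 mRNA measured by Fluidigm TaqMan qRT-PCR, normalised to ACTB, GAPDH and POLR2A; bidirectional fit versus DMSO.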

Read-out in experiment [2]: Protein phosphatase 2A (PPP2R4), PTPA (gene 5524)
Nature of the experiment: LTEA_HepaRG_PPP2R4: Life Technologies and Expression Analysis (LTEA) Assay for Protein phosphatase 2A (PPP2R4) using HepaRG (AID 2283522). In short, it runs like this:
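Differentiated human HepaRG cells in serum-free induction medium were exposed 48 h to 8 concentrations (top 100 µM, half-log steps, duplicate) in 0.5% DMSO. PPP2R4 mRNA was measured by TaqMan qRT-PCR, normalised to ACTB, GAPDH and POLR2A, and fitted bidirectionally versus DMSO.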

Read-out in experiment [3]: Phosphatase and tensin (PTEN), PTEN (gene 5728)
Nature of the experiment: LTEA_HepaRG_PTEN: Life Technologies and Expression Analysis (LTEA) Assay for Phosphatase and tensin (PTEN) using HepaRG (AID 2283523). In outline:
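HepaRG cells, 48 h after plating, exposed in duplicate for 48 h in serum-free induction medium to 8 half-log concentrations up to 100 uM (0.5% DMSO). PTEN mRNA by qRT-PCR, normalized to ACTB, GAPDH, POLR2A; bidirectional fit versus DMSO.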

Read-out in experiment [4]: solute carrier (SLC22A1), SLC22A1 (gene 6580)
Nature of the experiment: LTEA_HepaRG_SLC22A1: Life Technologies and Expression Analysis (LTEA) Assay for solute carrier (SLC22A1) using HepaRG (AID 2283524). In outline:
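Differentiated human HepaRG cells in serum-free induction medium, exposed 48 h in duplicate to 8-point half-log series from 100 µM top in 0.5% DMSO. SLC22A1 mRNA by TaqMan qRT-PCR normalized to ACTB, GAPDH, POLR2A; bidirectional fit versus DMSO.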

Read-out in experiment [5]: Pyruvate Dehydrogenase Kinase 4 (PDK4), PDK4 (gene 5166)
Nature of the experiment: LTEA_HepaRG_PDK4: Life Technologies and Expression Analysis (LTEA) Assay for Pyruvate Dehydrogenase Kinase 4 (PDK4) using HepaRG (AID 2283525). In outline:
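HepaRG cells plated 48 h, then switched to serum-free induction medium and exposed in duplicate for 48 h to 8 half-log concentrations from 100 uM in 0.5% DMSO. PDK4 mRNA measured by qRT-PCR, normalized to ACTB, GAPDH and POLR2A; bidirectional fit versus DMSO.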

Read-out in experiment [6]: NAD(P)H dehydrogenase [quinone] 1 (NQO1), NQO1 (gene 1728)
Nature of the experiment: LTEA_HepaRG_NQO1: Life Technologies and Expression Analysis (LTEA) Assay for NAD(P)H dehydrogenase [quinone] 1 (NQO1) using HepaRG (AID 2283526). In outline:
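Differentiated human HepaRG cells in serum-free induction medium, dosed in duplicate for 48 h at 8 half-log concentrations up to 100 uM in 0.5% DMSO. NQO1 mRNA by qRT-PCR normalized to ACTB, GAPDH, POLR2A; bidirectional fit versus DMSO baseline.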

Read-out in experiment [7]: Nuclear factor erythroid 2-related factor 2 (Homo sapiens) (UniProt Q16236)
Briefly: LTEA_HepaRG_NFE2L2: Life Technologies and Expression Analysis (LTEA) Assay for Nuclear factor erythroid 2-related factor 2 (NFE2L2) Transcription Factor using HepaRG (AID 2283527).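 On outcome: TaqMan qRT-PCR transcript level normalised to ACTB GAPDH and POLR2A housekeeping genes.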 In short, it runs like this:
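Differentiated human HepaRG cells, serum-free induction medium, exposed 48 h in duplicate to eight half-log concentrations up to 100 uM in 0.5% DMSO. NFE2L2 mRNA by Fluidigm TaqMan qRT-PCR, normalised to ACTB, GAPDH, POLR2A; bidirectional change versus DMSO.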

Read-out in experiment [8]: succinate dehydrogenase complex iron sulfur subunit B (SDHB), SDHB (gene 6390)
Nature of the experiment: LTEA_HepaRG_SDHB: Life Technologies and Expression Analysis (LTEA) Assay for succinate dehydrogenase complex iron sulfur subunit B (SDHB) using HepaRG (AID 2283528). In outline:
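HepaRG cells (~100,000/well, plated 48 h) exposed in duplicate for 48 h in serum-free induction medium to 8-point half-log series from 100 uM in 0.5% DMSO; mRNA by qRT-PCR normalised to ACTB, GAPDH, POLR2A; bidirectional fit versus DMSO.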

Read-out in experiment [9]: Signal transducer and activator of transcription 3 (Homo sapiens) (UniProt P40763)
Nature of the experiment: LTEA_HepaRG_STAT3: Life Technologies and Expression Analysis (LTEA) Assay for Signal transducer and activator of transcription (STAT3) using HepaRG (AID 2283529). In short, it runs like this: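 Differentiated HepaRG cells, serum-free induction medium, dosed 48 h in duplicate, 8 half-log concentrations from 100 uM in 0.5% DMSO. STAT3 mRNA by qRT-PCR, normalised to ACTB, GAPDH, POLR2A; bidirectional fit versus DMSO.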

Read-out in experiment [10]: solute carrier (SLCO1B1), SLCO1B1 (gene 10599)
Briefly: LTEA_HepaRG_SLCO1B1: Life Technologies and Expression Analysis (LTEA) Assay for solute carrier (SLCO1B1) using HepaRG (AID 2283530). In outline:
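Gain or loss of SLCO1B1 mRNA is fitted against the 0.5% DMSO vehicle in human HepaRG liver cells treated 48 h at up to 100 uM in half-log steps. Expression comes from qRT-PCR normalized to endogenous controls.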

“And” between values parts separate entries of the source, which are not always exact repeats. Equal values may be shown once. Some structures have more than one record in an assay (separate samples or runs), and their calls can disagree. The source made the active and inactive calls. How the source made its calls: active means hit-call score of the fitted dose curve at least 0.9, where 1 is the maximum; inactive means score below 0.9.

Sequence of Nuclear factor erythroid 2-related factor 2 (Homo sapiens) (Q16236 whole entry, looked up): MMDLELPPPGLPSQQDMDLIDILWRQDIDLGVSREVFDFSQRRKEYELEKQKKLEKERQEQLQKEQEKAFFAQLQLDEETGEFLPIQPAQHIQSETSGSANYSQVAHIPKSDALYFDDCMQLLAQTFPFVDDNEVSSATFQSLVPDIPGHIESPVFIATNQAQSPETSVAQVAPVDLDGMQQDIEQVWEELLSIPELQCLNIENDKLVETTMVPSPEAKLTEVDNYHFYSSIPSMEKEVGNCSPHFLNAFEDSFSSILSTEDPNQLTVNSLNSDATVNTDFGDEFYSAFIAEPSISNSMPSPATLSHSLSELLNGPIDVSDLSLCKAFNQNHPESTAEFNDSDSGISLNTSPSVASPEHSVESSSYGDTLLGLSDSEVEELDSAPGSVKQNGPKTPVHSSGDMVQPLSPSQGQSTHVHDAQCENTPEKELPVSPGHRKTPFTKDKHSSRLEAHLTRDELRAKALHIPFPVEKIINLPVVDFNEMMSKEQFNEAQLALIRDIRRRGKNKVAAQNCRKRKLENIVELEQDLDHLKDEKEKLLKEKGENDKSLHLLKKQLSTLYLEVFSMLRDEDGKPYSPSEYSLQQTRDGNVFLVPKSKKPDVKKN
Sequence of Nuclear factor NF-kappa-B p105 subunit (Homo sapiens) (P19838 whole entry, looked up): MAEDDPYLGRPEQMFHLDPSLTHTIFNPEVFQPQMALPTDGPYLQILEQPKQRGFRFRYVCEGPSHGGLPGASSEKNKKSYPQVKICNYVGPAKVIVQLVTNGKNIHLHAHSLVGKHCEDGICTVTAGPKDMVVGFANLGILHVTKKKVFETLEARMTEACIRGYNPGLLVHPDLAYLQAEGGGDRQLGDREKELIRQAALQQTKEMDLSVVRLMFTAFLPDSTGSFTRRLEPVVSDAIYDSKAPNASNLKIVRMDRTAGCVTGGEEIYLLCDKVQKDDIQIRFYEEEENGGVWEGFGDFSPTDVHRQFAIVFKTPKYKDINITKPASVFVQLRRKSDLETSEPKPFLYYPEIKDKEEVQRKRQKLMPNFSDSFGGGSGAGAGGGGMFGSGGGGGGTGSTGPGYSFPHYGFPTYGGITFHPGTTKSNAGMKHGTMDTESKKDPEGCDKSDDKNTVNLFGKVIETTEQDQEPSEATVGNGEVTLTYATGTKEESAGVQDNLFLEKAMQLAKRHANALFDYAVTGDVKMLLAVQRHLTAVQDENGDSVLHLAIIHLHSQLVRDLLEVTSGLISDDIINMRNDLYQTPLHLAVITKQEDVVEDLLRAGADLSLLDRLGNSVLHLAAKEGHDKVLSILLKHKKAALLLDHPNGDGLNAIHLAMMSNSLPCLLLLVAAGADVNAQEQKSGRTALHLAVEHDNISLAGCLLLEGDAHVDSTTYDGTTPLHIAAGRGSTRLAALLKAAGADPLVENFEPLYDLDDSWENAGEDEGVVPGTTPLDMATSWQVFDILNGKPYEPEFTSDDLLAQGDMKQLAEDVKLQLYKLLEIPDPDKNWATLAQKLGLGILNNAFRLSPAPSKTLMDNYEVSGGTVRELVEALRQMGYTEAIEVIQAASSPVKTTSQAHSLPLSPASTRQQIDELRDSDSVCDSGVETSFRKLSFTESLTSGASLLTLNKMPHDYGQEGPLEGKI
Sequence of Signal transducer and activator of transcription 3 (Homo sapiens) (P40763 whole entry, looked up): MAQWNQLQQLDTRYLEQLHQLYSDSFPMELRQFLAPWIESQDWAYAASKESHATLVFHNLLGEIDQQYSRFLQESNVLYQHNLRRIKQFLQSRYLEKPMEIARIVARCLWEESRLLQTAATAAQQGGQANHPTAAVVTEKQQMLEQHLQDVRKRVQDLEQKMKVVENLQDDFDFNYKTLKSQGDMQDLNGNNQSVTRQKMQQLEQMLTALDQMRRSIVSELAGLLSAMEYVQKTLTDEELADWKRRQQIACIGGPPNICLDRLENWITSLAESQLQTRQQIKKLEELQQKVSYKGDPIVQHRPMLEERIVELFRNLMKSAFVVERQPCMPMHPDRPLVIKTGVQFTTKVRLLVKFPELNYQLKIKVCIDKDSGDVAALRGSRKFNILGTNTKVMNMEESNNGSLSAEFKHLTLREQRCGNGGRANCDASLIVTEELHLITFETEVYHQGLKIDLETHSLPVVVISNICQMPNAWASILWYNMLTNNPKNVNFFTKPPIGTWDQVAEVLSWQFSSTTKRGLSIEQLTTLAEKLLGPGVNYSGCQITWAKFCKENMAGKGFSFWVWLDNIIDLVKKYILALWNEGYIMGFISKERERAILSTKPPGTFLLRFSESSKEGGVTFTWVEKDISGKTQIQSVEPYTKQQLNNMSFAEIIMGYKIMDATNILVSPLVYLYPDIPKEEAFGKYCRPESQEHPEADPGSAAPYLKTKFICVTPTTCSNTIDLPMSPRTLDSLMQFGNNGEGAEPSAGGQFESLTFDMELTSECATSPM

As to `CCOC(=O)CC(SP(=S)(OC)OC)C(=O)OCC` (stereo unspecified), the outcome in experiment [1], in [2], in experiment [3], in experiment [4], in experiment [5] and in [6] was inactive. Besides, the compound was called inactive in [7], in experiment [8], in [9] and in experiment [10].

By AC50 is commonly meant the concentration at which the activity in the assay is half-maximal. As to `CCCC1COC(Cn2cncn2)(c2ccc(Cl)cc2Cl)O1` (stereo unspecified), the call in experiment [1], in experiment [2], in [3], in experiment [8] and in [9] was inactive. Moreover, the concentration at half-maximal activity (AC50) is 40.5 µM (active) in experiment [4]; 12.3 µM (active) in experiment [5]; 50 µM (active) in [6]; 83.6 µM (active) in experiment [7]; 62.8 µM (active) in experiment [10].

As to `C=CCC1=C(C)C(OC(=O)C2C(C=C(C)C)C2(C)C)CC1=O` (stereo unspecified), the compound was classed as inactive in [1], in experiment [2], in [3], in experiment [5], in [6] and in experiment [7]. Besides, the outcome in [8], in experiment [9] and in experiment [10] was inactive. Also, the AC50 was 86.3 µM (active) and 83.2 µM (active) and 50 µM (active) in experiment [4]; 50 µM (active) in experiment [5]; 69.1 µM (active) in [8]; 87.3 µM (active) and 50 µM (active) in [10].

For the compound `CCOC(=O)C(Cl)Cc1cc(-n2nc(C)n(C(F)F)c2=O)c(F)cc1Cl` (stereo unspecified), the compound was called inactive in experiment [1], in experiment [2], in [3], in experiment [4], in experiment [5] and in experiment [6]. Besides, the call in experiment [7], in experiment [8], in experiment [9] and in [10] was inactive.

For `CNC(=O)ON=CC(C)(C)SC`, the call in experiment [1], in experiment [2], in experiment [3], in [4], in experiment [5] and in [6] was inactive. Also, the outcome in [7], in [8], in experiment [9] and in experiment [10] was inactive.

Turning to `CC(Oc1ccc(Cl)cc1Cl)C(=O)O` (stereo unspecified), the call in experiment [1], in experiment [2], in experiment [3], in experiment [4], in [6] and in experiment [7] was inactive. Besides, the outcome in [8], in [9] and in experiment [10] was inactive. In addition, in experiment [5], the AC50 is 50 µM (active).

`COC(=O)c1ccccc1C(=O)OC`: the result in [1], in experiment [2], in [3], in [4], in experiment [5] and in experiment [6] was inactive. The result in [7], in [8], in experiment [9] and in experiment [10] was inactive.

Regarding `N#CC(CCc1ccc(Cl)cc1)(Cn1cncn1)c1ccccc1` (stereo unspecified), the compound was called inactive in [1], in [2], in experiment [3], in experiment [5], in [6] and in experiment [8]. Also, the call in experiment [9] was inactive. The AC50 is 71.5 µM (active) in experiment [4], 72.4 µM (active) in [7] and 83.6 µM (active) in [10].

For `CCOc1cc(Oc2ccc(C(F)(F)F)cc2Cl)ccc1[N+](=O)[O-]`, the call in experiment [1], in experiment [2], in experiment [3], in experiment [5], in experiment [6] and in experiment [8] was inactive. Further, in experiment [9], the call was inactive. Also, the AC50 is 38.6 µM (active) in [4], 21.9 µM (active) in experiment [7] and 20.6 µM (active) in [10].

Turning to `CCCN(CCC)c1c([N+](=O)[O-])cc(S(N)(=O)=O)cc1[N+](=O)[O-]`, the compound was called inactive in [1], in [2], in [4], in [6], in experiment [7] and in experiment [10]. Besides, the AC50 was 72 µM (active) in experiment [2]; 93.1 µM (active) and 75.5 µM (active) and 76.5 µM (active) in experiment [3]; 57 µM (active) in experiment [4]; 92.7 µM (active) and 50 µM (active) and 83.9 µM (active) in experiment [5]; 79.3 µM (active) and 79.5 µM (active) in experiment [7]; 96.3 µM (active) and 50 µM (active) and 84.4 µM (active) in [8]. Also, the AC50 in experiment [9] was 94 µM (active) and 50 µM (active) and 77 µM (active).

Take `CCON=C(CC)C1=C(O)CC(c2c(C)cc(C)cc2C)CC1=O` (stereo unspecified): the compound was called inactive in experiment [1], in experiment [2], in [3], in experiment [4], in experiment [5] and in experiment [6]. Further, the compound was called inactive in experiment [7], in experiment [8], in experiment [9] and in experiment [10].

Regarding `CN(C)C(=S)SSC(=S)N(C)C`, the call in experiment [1], in experiment [2], in [3], in experiment [4], in [5] and in experiment [6] was inactive. Also, the result in [7], in [8], in experiment [9] and in experiment [10] was inactive.
